For some assays here: Measured potencies and affinities stand elsewhere.
Experiments:
[1] = target: T1, Methionyl-tRNA synthetase, putative (Leishmania donovani (strain BPK282A1)) (UniProt E9BF75); assay: Leishmania donovani Methionine tRNA synthetase (LdMetRS):v7. Dose response assay; assay type: functional; parameters: conc 80 nM, time 150 minutes
T1 sequence (whole entry): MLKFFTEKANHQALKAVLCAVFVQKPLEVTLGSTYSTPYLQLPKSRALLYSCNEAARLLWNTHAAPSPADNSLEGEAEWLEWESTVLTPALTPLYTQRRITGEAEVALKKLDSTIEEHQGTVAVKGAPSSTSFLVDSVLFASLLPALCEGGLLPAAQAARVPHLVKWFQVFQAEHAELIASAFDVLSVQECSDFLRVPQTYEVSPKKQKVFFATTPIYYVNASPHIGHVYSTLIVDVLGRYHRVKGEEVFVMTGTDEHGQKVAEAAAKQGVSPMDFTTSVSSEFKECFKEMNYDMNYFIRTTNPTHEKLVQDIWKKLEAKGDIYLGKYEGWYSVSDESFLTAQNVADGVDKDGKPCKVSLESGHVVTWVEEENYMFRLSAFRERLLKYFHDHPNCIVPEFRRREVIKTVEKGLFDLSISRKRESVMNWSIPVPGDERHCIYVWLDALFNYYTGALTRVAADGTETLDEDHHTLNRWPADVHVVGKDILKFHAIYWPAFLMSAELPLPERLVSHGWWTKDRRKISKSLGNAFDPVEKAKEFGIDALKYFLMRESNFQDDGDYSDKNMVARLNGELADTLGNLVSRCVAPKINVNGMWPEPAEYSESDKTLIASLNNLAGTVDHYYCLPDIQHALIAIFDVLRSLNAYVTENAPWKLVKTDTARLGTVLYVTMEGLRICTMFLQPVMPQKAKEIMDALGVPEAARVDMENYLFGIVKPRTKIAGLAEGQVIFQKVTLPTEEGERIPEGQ

[2] = target: Protein translocase subunit SecA (Escherichia coli (strain K12)) (UniProt P10408); assay: Assay to Identify E. coli SecA ATPase Inhibitors; assay type: functional; parameters: scale not given: direction of the effect not stated beside the values; conditions: 30 µM
Protein translocase subunit SecA (Escherichia coli (strain K12)), sequence (P10408 whole entry): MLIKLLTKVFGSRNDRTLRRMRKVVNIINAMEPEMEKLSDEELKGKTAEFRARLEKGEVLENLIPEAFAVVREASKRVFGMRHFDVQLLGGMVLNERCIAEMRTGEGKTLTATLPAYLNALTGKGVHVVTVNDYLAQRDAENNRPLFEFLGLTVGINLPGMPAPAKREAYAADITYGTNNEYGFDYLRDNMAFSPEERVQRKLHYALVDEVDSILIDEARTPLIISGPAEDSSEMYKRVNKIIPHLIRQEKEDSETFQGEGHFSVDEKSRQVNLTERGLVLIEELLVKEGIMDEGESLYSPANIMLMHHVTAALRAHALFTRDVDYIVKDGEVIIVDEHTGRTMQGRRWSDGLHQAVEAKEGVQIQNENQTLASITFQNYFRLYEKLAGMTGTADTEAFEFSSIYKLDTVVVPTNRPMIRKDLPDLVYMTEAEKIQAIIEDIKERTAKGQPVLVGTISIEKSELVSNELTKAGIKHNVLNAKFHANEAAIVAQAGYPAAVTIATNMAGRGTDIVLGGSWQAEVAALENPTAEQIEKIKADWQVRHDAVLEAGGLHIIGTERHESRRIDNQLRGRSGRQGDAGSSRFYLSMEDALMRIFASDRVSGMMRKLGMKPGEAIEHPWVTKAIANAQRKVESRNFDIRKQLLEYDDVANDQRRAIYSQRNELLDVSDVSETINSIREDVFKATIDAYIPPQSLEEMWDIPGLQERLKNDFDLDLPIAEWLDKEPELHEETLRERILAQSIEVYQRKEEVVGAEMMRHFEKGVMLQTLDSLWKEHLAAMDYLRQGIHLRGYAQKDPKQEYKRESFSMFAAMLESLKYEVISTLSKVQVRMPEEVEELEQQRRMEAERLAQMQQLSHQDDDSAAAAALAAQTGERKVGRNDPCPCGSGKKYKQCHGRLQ

[3] = target: T2, Ubiquitin-activating enzyme e1, putative (Leishmania donovani (strain BPK282A1)) (UniProt E9BSI1); assay: Leishmania donovani Ubiquitin Activating Enzyme (LdE1); assay type: functional; parameters: scale not given: direction of the effect not stated beside the values; conditions: 30 µM
T2 sequence (whole entry): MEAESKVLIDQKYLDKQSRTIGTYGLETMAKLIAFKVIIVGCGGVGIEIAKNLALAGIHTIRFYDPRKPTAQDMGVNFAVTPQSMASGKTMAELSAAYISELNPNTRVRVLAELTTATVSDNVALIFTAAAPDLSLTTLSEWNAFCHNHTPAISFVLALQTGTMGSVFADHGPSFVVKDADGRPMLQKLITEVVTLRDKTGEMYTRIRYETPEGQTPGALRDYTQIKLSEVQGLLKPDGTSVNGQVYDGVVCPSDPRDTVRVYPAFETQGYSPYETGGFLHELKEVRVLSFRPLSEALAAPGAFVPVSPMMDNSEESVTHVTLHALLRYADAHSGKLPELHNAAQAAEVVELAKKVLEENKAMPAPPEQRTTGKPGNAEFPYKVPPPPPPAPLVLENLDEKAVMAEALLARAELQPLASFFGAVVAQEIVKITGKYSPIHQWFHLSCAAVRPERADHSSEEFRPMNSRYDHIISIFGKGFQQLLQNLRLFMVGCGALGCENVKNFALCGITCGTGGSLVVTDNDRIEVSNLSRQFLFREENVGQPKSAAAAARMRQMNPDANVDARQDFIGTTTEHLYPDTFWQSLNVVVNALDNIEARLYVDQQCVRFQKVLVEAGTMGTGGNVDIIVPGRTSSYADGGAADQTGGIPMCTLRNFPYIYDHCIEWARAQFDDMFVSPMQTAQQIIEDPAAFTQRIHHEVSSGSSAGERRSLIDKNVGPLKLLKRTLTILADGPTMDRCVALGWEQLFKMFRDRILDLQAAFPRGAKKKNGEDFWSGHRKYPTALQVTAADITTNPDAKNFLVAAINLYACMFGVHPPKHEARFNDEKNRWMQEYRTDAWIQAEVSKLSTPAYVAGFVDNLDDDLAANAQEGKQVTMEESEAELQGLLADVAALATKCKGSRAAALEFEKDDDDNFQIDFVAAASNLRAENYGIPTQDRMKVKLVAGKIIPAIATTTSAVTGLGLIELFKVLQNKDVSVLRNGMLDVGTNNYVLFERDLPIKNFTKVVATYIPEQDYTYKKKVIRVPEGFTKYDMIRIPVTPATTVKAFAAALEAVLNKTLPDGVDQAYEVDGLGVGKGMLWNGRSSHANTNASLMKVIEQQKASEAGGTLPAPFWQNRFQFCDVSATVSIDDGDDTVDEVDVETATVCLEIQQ

[4] = target: Sialic acid-binding Ig-like lectin 9 (Homo sapiens) (UniProt Q9Y336); assay: Hs-Siglec9 ALPHAscreen SOP 20170721; parameters: scale not given: direction of the effect not stated beside the values; conditions: 10 µM
Sialic acid-binding Ig-like lectin 9 (Homo sapiens), sequence (Q9Y336 whole entry): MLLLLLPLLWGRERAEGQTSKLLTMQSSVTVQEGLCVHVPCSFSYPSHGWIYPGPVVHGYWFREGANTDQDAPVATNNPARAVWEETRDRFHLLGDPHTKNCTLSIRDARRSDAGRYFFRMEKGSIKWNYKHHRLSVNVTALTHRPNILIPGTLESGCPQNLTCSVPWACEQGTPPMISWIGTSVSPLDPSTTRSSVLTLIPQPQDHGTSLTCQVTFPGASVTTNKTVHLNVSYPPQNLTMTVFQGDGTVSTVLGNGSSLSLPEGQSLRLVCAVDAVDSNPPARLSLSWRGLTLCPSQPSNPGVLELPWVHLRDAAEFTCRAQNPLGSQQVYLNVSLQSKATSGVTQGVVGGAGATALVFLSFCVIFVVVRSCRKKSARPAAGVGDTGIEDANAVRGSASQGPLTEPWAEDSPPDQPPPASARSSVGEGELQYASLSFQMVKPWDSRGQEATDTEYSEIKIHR

[5] = system: Trypanosoma cruzi; assay: Trypanosoma cruzi phosphomannomutase and mannose-1-phosphate guanylyltransferase assay; assay type: functional; parameters: scale not given: direction of the effect not stated beside the values; conditions: 10 µM
[6] = target: T3, Arginase-2, mitochondrial (Homo sapiens) (UniProt P78540); assay: in vitro enzyme assay to detect the production of urea directly proportional to the activity of Arginase II; assay type: functional; parameters: scale not given: in the data most compounds retested in dose-response had high values; conditions: 33.3 µM
T3 sequence (whole entry): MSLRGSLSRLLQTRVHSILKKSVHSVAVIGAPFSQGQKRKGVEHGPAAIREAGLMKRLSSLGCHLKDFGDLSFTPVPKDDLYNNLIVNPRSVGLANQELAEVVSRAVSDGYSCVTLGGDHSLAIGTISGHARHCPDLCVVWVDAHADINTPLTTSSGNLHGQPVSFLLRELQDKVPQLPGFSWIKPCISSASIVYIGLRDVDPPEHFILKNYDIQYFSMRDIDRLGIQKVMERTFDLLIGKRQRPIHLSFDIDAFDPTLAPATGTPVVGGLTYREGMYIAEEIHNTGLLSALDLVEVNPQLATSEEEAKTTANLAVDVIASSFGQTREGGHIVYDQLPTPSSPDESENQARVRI

[7] = target: T4, Proteasome subunit beta (Trypanosoma cruzi) (UniProt O96673); assay: Trypanosoma cruzi proteasome chymotrypsin-like activity (TcProtChymo) assay.; assay type: functional; parameters: scale not given: in the data most compounds retested in dose-response had high values; conditions: 9.37 µM
T4 sequence (whole entry): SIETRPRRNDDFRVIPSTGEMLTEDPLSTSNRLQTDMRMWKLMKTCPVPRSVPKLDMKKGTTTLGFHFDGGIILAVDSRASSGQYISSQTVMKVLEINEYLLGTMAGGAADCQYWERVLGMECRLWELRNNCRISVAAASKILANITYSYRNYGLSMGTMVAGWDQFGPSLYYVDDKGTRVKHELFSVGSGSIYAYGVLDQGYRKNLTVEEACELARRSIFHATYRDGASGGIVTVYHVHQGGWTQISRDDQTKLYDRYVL

[8] = species on record: Homo sapiens; assay: To identify inhibition of the IFN signalling (Jak-Stat) pathway via expression of an eGFP reporter gene under the control of an IFN-stimulated response element (ISRE) containing MxA promoter.; assay type: functional; parameters: scale not given: direction of the effect not stated beside the values; conditions: 30 µM
[9] = target: T5, Tyrosyl-tRNA synthetase, putative (Trypanosoma cruzi (strain CL Brener)) (UniProt Q4DSP6); assay: Trypanosoma cruzi tyrosyl tRNA synthetase (TcYRS) _High Tyrosine SOP; assay type: functional; parameters: scale not given: in the data most compounds retested in dose-response had high values; conditions: 30 µM
T5 sequence (whole entry): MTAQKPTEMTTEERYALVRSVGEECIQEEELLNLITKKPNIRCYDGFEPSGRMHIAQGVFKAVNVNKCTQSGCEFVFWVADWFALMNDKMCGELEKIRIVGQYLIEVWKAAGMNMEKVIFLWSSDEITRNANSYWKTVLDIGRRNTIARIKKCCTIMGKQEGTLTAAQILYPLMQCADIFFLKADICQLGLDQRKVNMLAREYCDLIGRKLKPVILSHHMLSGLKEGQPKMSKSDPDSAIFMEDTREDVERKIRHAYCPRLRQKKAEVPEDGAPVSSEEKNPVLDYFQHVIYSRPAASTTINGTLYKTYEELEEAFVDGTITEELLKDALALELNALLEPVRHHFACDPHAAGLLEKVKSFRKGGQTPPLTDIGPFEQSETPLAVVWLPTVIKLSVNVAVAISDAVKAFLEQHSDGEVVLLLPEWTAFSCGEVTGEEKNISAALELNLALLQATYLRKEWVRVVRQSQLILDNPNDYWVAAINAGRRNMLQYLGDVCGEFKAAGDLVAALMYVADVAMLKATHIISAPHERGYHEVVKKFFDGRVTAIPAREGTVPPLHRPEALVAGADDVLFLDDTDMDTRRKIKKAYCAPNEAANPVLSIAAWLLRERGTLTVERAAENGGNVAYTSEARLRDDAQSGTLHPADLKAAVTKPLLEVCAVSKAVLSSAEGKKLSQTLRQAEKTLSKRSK

[10] = target: T5, Tyrosyl-tRNA synthetase, putative (Trypanosoma cruzi (strain CL Brener)); assay: Trypanosoma cruzi tyrosyl tRNA synthetase (TcYRS) SOP; assay type: functional; parameters: scale not given: direction of the effect not stated beside the values; conditions: 30 µM
[11] = target: Chromo domain-containing protein 1 (Saccharomyces cerevisiae (strain ATCC 204508 / S288c) (Baker's yeast)) (UniProt P32657); assay: ScCHD-1 Enzyme Inhibition Assay; assay type: functional; parameters: scale not given: in the data most compounds retested in dose-response had high values; conditions: 30 µM
Chromo domain-containing protein 1 (Saccharomyces cerevisiae (strain ATCC 204508 / S288c) (Baker's yeast)), sequence (P32657 whole entry, the tested form may be a part): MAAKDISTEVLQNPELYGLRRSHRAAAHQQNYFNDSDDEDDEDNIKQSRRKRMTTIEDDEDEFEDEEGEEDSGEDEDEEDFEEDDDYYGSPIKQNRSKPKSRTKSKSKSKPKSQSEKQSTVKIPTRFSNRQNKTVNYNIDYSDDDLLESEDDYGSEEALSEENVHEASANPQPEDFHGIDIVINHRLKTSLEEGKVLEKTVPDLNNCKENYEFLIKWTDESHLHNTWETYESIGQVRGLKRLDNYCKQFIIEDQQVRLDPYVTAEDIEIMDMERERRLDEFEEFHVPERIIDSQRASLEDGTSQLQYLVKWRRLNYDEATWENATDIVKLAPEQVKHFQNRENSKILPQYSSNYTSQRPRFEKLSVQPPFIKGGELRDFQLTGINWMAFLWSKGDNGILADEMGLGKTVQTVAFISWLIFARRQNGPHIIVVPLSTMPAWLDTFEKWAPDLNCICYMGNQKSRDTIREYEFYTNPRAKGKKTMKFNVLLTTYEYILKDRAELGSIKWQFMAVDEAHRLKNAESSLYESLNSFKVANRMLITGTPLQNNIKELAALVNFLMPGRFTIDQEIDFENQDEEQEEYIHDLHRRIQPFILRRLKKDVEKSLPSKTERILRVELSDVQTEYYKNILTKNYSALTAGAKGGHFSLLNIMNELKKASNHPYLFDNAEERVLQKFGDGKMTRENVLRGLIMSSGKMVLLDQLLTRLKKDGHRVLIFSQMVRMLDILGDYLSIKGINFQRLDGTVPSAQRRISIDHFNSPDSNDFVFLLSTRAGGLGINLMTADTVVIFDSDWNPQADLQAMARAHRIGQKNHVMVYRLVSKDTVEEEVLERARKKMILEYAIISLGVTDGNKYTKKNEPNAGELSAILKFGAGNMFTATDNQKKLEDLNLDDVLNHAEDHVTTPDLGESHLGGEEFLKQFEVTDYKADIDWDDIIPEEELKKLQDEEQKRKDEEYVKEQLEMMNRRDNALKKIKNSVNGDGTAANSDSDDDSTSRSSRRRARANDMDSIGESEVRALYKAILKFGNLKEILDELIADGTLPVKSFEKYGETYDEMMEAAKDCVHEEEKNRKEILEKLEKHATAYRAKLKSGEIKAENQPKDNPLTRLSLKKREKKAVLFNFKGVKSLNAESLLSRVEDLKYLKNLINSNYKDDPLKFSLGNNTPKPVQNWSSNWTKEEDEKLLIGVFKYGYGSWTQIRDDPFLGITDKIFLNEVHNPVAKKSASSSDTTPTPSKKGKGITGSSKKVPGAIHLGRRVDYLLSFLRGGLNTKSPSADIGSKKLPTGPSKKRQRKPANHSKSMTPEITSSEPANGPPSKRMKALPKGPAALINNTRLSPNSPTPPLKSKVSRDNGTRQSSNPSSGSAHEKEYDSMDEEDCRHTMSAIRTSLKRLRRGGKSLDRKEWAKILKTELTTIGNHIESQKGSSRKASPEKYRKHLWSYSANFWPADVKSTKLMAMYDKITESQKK

| Structure (SMILES) | PXC50 ([1]; MAX_EFFECT 33.33333333) | PXC50 ([1]; MAX_EFFECT 43.95393474) | PXC50 ([1]; MAX_EFFECT 49.10394265) | PXC50 ([1]; MAX_EFFECT 49.8349835) | PXC50 ([1]; MAX_EFFECT 55.07246377) | Percent Effect [2] | Percent Effect [3] | Percent Effect [4] | Percent Effect [5] | Percent Effect [6] | Percent Effect [7] | Percent Effect [8] | Percent Effect [9] | Percent Effect [10] | Percent Effect [11] | PXC50 ([1]; BOTTOM 4.710746105, HILLSLOPE 1.396694103, MAX_EFFECT 77.77777778, TOP 100.0) | PXC50 ([1]; BOTTOM 4.776972445, HILLSLOPE 4.284267496, MAX_EFFECT 55.70469799, TOP 54.26344413) | PXC50 ([1]; BOTTOM 5.773645077, HILLSLOPE 1.775302265, MAX_EFFECT 72.6169844, TOP 100.0) | PXC50 ([1]; MAX_EFFECT 2.857142857) | PXC50 ([1]; MAX_EFFECT 4.347826087) |
| --- | --- | --- | --- | --- | --- | --- | --- | --- | --- | --- | --- | --- | --- | --- | --- | --- | --- | --- | --- | --- |
| NC[C@H]1CC[C@H](C(NC(=O)c2cccc(F)c2)c2ccccn2)CC1 (stereo not given in full) | < 4 | < 4 | < 4 | < 4 | < 4 | 0.535% | 12% | -8.09% | 6.51% | -0.443% | 9.36% | 8.62% | 31.8% | 45% | -26.3% | – | – | – | – | – |
| Cc1nccn1CCCn1cncc1-c1ccc2c(c1)CCC(C)N2C (stereo not given) | – | – | – | – | – | – | – | – | – | – | – | – | – | – | – | 4.36 | 4.56 | 4.22 | < 4 | < 4 |
